Reference: PubChem BioAssay AID1851 (National Center for Advancing Translational Sciences (NCATS), 2009)
Values joined by “and” are separate entries in the source; they are usually repeats but may differ in a detail not shown here. Equal entries are not always repeated. Out of some 16,000 compounds screened, about 4,000 (25%) were called active. Inconclusive results (about 26%) are left out. The call rests on the fitted dose curve; in most records, active means well fitted curve in the direction sought with a large enough effect; inconclusive means small, poorly fitted or top-dose-only effect, or effect the other way; inactive means no such curve, though single readings can be large or run the other way. These entries were drawn from the full list.

Molecular target: Cytochrome P450 2C9 (Homo sapiens) (UniProt P11712)
Test: Cytochrome panel assay with activity outcomes
Details: recombinant CYP, pro-luciferin dealkylation, luminescence, p450-cyp2c9; series mostly up to 57.1 µM
On the % scale 0 is the no-effect control and ±100 the full control effect.

Cytochrome P450 2C9 (Homo sapiens), sequence (P11712 whole entry, looked up): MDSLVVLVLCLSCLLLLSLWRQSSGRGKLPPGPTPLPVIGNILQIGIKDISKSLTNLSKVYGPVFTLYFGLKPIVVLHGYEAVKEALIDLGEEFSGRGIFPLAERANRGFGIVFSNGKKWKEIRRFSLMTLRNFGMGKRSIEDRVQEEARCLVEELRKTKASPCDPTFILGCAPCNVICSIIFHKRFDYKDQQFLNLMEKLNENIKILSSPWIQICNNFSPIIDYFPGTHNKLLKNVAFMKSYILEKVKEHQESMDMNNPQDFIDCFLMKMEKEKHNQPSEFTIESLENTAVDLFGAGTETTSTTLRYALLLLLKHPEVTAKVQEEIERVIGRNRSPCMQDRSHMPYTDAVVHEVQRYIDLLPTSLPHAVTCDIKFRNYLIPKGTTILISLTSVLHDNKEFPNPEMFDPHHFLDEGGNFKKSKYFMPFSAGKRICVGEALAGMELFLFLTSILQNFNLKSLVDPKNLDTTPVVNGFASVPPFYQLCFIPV

SMILES	AC50	activity, negative = inhibition
O=C(CNC(=O)/C(=C\c1ccccc1)NC(=O)c1ccc(Br)cc1)OCc1ccccc1	3.55 µM (active)	
COc1ccccc1OCCn1cc(C(=O)c2ccco2)c2ccccc21	0.562 µM (active)	
Cc1ccc(Oc2nc(-c3ccccc3)ncc2S(C)(=O)=O)cc1	2.51 µM (active)	
N[C@H](C(=O)O)[C@H](OCc1ccccc1)C(=O)O	10 µM (active)	
NC(=O)N1c2ccccc2C=Cc2ccccc21	inactive	
CC(C)(C)c1nnc(NC(=O)c2cc(-c3ccccc3)nc3ccccc23)s1	7.08 µM (active)	
COC(=O)c1ccc(C2C(Oc3ccccc3)C(=O)N2CCc2ccc(OC)c(OC)c2)cc1 (stereo not given)	inactive	
Cn1c(=S)c2[nH]c(SCCN3C(=O)c4ccccc4C3=O)nc2n(C)c1=O		-3.8% [at 11.4 µM] (inactive)
CC(=O)OC[C@@H]1O[C@@H](O/N=C2/C[C@@H](O)[C@@H](O)[C@@H]3[C@@H]4C(=O)N(C(C)(C)C)C(=O)[C@H]4CC[C@H]23)[C@H](OC(C)=O)[C@H](OC(C)=O)[C@@H]1OC(C)=O		2.66% [at 11.4 µM] (inactive)
O=C1C(Cc2ccccc2)SC(=Nc2ccccc2)N1c1ccccc1 (stereo not given)	15.8 µM (active)	
Fc1ccc(-c2cn3cc(C(F)(F)F)cc(Cl)c3n2)cc1	4.47 µM (active)	
Cc1ccc(NC(=O)CCC(=O)NNC(=O)c2cccs2)c(C)c1	inactive	
O=S(=O)(NCc1cccnc1)c1ccc(Cl)nc1	inactive	
Cc1ccccc1-c1nc(N2CCN(C)CC2)c2ccccc2n1		5.44% [at 2.29 µM] (inactive)
O=C(Nc1ccccc1C(=O)O)c1ccc2ccccc2n1	8.91 µM (active)	
CN1CCCN(C2C3CC4CC(C3)CC2C4)CC1 (stereo not given)	inactive	
FC(F)(F)c1ccc(N2CCN(c3cc(-c4ccccc4)nc4ncnn34)CC2)nc1	2.24 µM (active)	
O=S(=O)(c1ccccc1)N1CCC2(CC1)CN(c1ccccn1)C2	inactive	
COC(=O)N[C@H](c1ccccc1)[C@@]1(C)C[C@@H]1[C@@H](C)C(=O)Nc1ccc2ccccc2c1	3.98 µM (active)	
O=C1c2ccccc2-c2ccc(N(Cc3ccc(Br)cc3)Cc3ccc(Br)cc3)cc21		-1.26% [at 11.4 µM] (inactive)
CN(C)CCCn1c2c3ccccc3ccc2c2oc(=O)c3ccccc3c21		-5.42% [at 11.4 µM] (inactive)
CCN1CCN(c2cc(=O)n(-c3cc(Cl)ccc3C)c(=O)[nH]2)CC1	inactive	
CN(C)/C(CN1CCOCC1)=C1\N=C(c2ccccc2)OC1=O	17.8 µM (active)	

SMILES	AC50	activity, negative = inhibition
CC[C@]1(O)C[C@@H]2CN(CCc3c([nH]c4ccccc34)[C@](C(=O)OC)(c3cc4c(cc3OC)N(C)[C@H]3[C@](O)(C(=O)OC)[C@@H](C(=O)OC)[C@@]5(CC)C=CCN6CC[C@@]43[C@@H]65)C2)C1	inactive	
CN(C)c1ccc(N=Nc2cccc3ccoc23)cc1		18.2% [at 11.4 µM] (inactive)
COC(=O)[C@@]1(Cc2ccccc2)[C@H]2c3cc(C(=O)N(C)C)n(Cc4c(CO)[nH]cc(C)c4=O)c3C[C@H]2CN1C(=O)c1ccccc1	0.631 µM (active)	
c1ccc2c(CC3NCCN3)cccc2c1		-9.35% [at 11.4 µM] (inactive)
CCOc1ccc(Cl)cc1CNCCNCC(C)O (stereo not given)	inactive	
COc1ccccc1-c1cc(NCc2cccs2)ncn1		17.3% [at 2.29 µM] (inactive)
Cc1ccc(-n2c(N)c(C(=O)NCc3ccco3)sc2=S)cc1	14.1 µM (active)	
O=C(Cn1cc(C(=O)c2ccco2)c2ccccc21)NCc1ccco1	14.1 µM (active)	
CCOC(=O)N1CCN(c2nc(-c3cccs3)cc(C(F)(F)F)n2)CC1	1.58 µM (active)	
O=C(c1cc(C(F)(F)F)cc(C(F)(F)F)c1)N1CCC[C@@]2(CCN(Cc3ccccc3)C2)C1	inactive	
C/C(CCN1CCCCc2nc(C)c(C)cc21)=N\O[C@@H](C)CN1CCCc2nc(C)c(C)cc21		-5.53% [at 11.4 µM] (inactive)
CN1CCN(c2ncnc3ccc(-c4ccc5c(c4)OCO5)cc23)CC1		14.7% [at 2.29 µM] (inactive)
CC(C)CO/N=C1/C[C@@H](O)[C@@H](O)[C@@H]2[C@@H]3C(=O)N(Cc4ccc5c(c4)OCO5)C(=O)[C@H]3CC[C@@H]12		-17.6% [at 11.4 µM] (inactive)
COC(=O)c1[nH]c2ccc(Br)cc2c1NC(=O)CN1CCN(C2CCCCC2)CC1	inactive	
CC(C)N1CCN(c2ccc(OC[C@@H]3CO[C@@](Cn4cncn4)(c4ccc(Cl)cc4Cl)O3)cc2)CC1	inactive	
O=C(Nc1cccc(Cl)c1)N1CCN2C(=O)c3ccccc3C12c1ccccc1 (stereo not given)	2.51 µM (active)	
COc1ncc2nc(-c3ccccc3)c(=O)n(-c3ccccc3)c2n1	inactive	
OCCCCNCc1ccc(OCc2ccccc2Cl)cc1	inactive	
CC(=O)[C@H](C(=N)C#N)C(=O)Nc1ccccc1		10.8% [at 11.4 µM] (inactive)
COc1ccc(-c2nc3cnc(OC)nc3n(C)c2=O)cc1	inactive	
Cc1ccc(CSc2nnc(C(F)(F)F)n2Cc2ccc(F)cc2)cc1	4.47 µM (active)	
COc1ccc(NC(=O)N2CC3(CCN(S(=O)(=O)c4ccccc4)CC3)C2)cc1	inactive	
NC(N)=N[C@@H]1C(O)[C@H](N=C(N)N)[C@@H](O)C(O)[C@H]1O (stereo not given in full)		13.6% [at 11.4 µM] (inactive)

SMILES	AC50	activity, negative = inhibition
COc1ccc(CCNC(=O)c2ccc3c(=O)n(Cc4ccco4)c(=S)[nH]c3c2)cc1OC	4.47 µM (active)	
O=c1[nH]c2cc(Br)cnc2nc1/C=C(\O)c1ccc(F)cc1	inactive	
O=C(/C=C/c1cccc(Cl)c1)Nc1ccncc1	0.0447 µM (active)	
COc1ccc([C@@H]2CC(=O)c3c(O)cc(O[C@H]4O[C@@H](CO[C@H]5O[C@@H](C)[C@@H](O)[C@@H](O)[C@@H]5O)[C@@H](O)[C@@H](O)[C@@H]4O)cc3O2)cc1O		9.98% [at 25.6 µM] (inactive)
COC(=O)c1ccc(/C=N\NC(=O)c2ccc(C)cc2Cl)cc1	8.91 µM (active)	
Cn1ncc2c(Nc3cccc(C(=O)O)c3)ncnc21	inactive	
CC(C)=NO[C@@H](C)c1cn([C@H](CO)Cc2ccccc2)nn1		16.5% [at 11.4 µM] (inactive) and 5.66% [at 11.4 µM] (inactive)
CC1=C(C(=O)O)N2C(=O)C(NC(=O)c3ccn(C)n3)C2SC1 (stereo not given)	inactive	
C=CCNC(=O)c1ccc(-c2nc(-c3ccc(Cl)c(Cl)c3)cs2)cc1	inactive	
NC(=O)Nc1n[nH]c(-c2ccccc2)n1		-4.69% [at 11.4 µM] (inactive)
O=C(c1cnccn1)N1CCC2(CC1)CN(c1ccccc1)C2	inactive	
CN1CCN(c2ncc3nc(-c4ccccc4)c(=O)n(Cc4ccc(F)cc4)c3n2)CC1	inactive	
COCC(=O)N1CCC2(CC1)CCN(C(=O)Nc1ccc(OC)cc1)CC2	inactive	
CN(C)c1ccc(-c2cncnc2NCc2cccs2)cc1		-23.6% [at 2.29 µM] (inactive)
O=C(Cn1ccc2ccccc2c1=O)N1CCN(c2cccc(Cl)c2)CC1	inactive	
COc1ccc(COc2ccsc2C(=O)Nc2ccc(Cl)c(Cl)c2)cc1	2.82 µM (active)	
N[C@H](C(=O)O)[C@H](O)C(=O)O	inactive	
Cc1c(/N=C/c2ccco2)n(Cc2ccccc2)c2ccccc12	14.1 µM (active)	
CCCOc1ccc(Cn2c(C)nc([N+](=O)[O-])c2SCC(O)COC)cc1[N+](=O)[O-] (stereo not given)	11.2 µM (active)	
Cc1ccc(C2CC2C(=O)NN)cc1 (stereo not given)	14.1 µM (active)	
COC(=O)c1ccc(Oc2nc(N(C)C)nc(N3CCOCC3)n2)cc1	inactive	
CCCNC(=O)OC[C@@H]1O[C@H](CCO/N=C(\C)CCN2CCc3nc(CC)c(CC)cc3C2)C=C[C@@H]1Oc1ccc(OC)cc1		-21.2% [at 11.4 µM] (inactive)
Cn1ccc2cc3c(cc21)CCN3C(=O)Nc1cccnc1	inactive	

SMILES	AC50	activity, negative = inhibition
C[C@H](CCC(=O)NCC(=O)O)[C@H]1CC[C@H]2[C@H]3[C@@H](C[C@@H](O)[C@]12C)[C@]1(C)CC[C@H](O)C[C@@H]1C[C@@H]3O		-14.1% [at 25.6 µM] (inactive)
Cc1noc(C)c1-c1cncnc1NCc1ccccc1		18.5% [at 2.29 µM] (inactive)
COC(=O)[C@@]1(Cc2ccccc2)[C@H]2c3cc(C(=O)N4CCCC4)n(Cc4ccc(OC)c(OC)c4)c3C[C@H]2CN1C(=O)c1ccccc1	1.26 µM (active)	
CC(=O)Nc1ccc(S(=O)(=O)NCCc2ccc(F)cc2)cc1	inactive	
COc1ccc(CNc2nc(-c3cccc(NS(C)(=O)=O)c3)nc3ccccc23)c(OC)c1	0.158 µM (active)	
O=C(c1cc(C(F)(F)F)cc(C(F)(F)F)c1)N1CCC2(CCN(Cc3nccs3)CC2)CC1	12.6 µM (active)	
CC[C@@]12CCCN3CCc4c(n(c5ccccc45)C(=O)C1)[C@H]32	inactive	
CC(=O)N1CCC2(CC1)CCN(c1ccccn1)CC2	inactive	
CN(N=O)C(=O)N[C@H]1[C@@H](O)[C@H](O)[C@H](CO)O[C@@H]1O	inactive	
COc1ccc(-c2cc(C(F)(F)F)n3nc(C(=O)NCc4ccco4)c(Cl)c3n2)cc1	0.398 µM (active)	
Cc1cccc2c1OCC/C2=N\NC(=O)COc1ccccc1	15.8 µM (active)	
Cc1ccc(C(=O)NN2CCOCC2)cc1	inactive	
CCCc1cc(=O)[nH]c(=S)[nH]1	inactive	
N=C1CCC[C@@H]1C(=S)SCCC(N)=O		17.6% [at 11.4 µM] (inactive)
COc1cccc(Sc2cc(N3CCOCC3)nc(-c3ccccc3)n2)c1	10 µM (active)	
CCn1c(=O)[nH]c2ccccc21	inactive	
CN(Cc1ccco1)c1nc(-c2cccnc2)nc2ccccc12		-8.92% [at 2.29 µM] (inactive)
C[C@H]1CC(C)(C)C[C@@](OCCN2CCCCC2)(c2ccccc2)C1		5.46% [at 11.4 µM] (inactive)
Cc1cc(NC(=O)c2c([N+](=O)[O-])c(C)nn2C)no1	inactive	
COCC(=O)N1CCC2(CC1)CN(C(c1ccccc1)c1ccccc1)C2	inactive	
COC(=O)C/C=C\[C@@H](C)[C@@H](/C=N\OC[C@@H](O)COCc1ccco1)OC		-26.7% [at 11.4 µM] (inactive)
